HT1080 IDH1KD tx: toxicity to HT-1080 IDH1 knockdown cells (counter line); HT-1080 IDH1 knockdown viability, ATP luminescence, 48 h; Potency, µM (highest dose often 46.1 µM), hits mostly cytotoxic; hit rate 2% among 360,000
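In this qHTS, HT-1080 cells depleted of IDH1 are exposed for 48 h at 37 °C to compound titrations. Toxicity is scored from CellTiter-Glo luminescence, with DMSO as full viability and medium alone as none.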
TDP1 cell noCPT: qHTS for Inhibitors of human tyrosyl-DNA phosphodiesterase 1 (TDP1): qHTS in cells in absence of CPT; hit rate 15% among 420,000; DT40 Tdp1-/- hTDP1 cells, no CPT, ATP luminescence, 48 h; Potency, µM (top dose mostly 46.2 µM), hits mostly inhibitors; AID 686978, 2013; further: nearly all actives have a fitted effect of over 55% in size
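Chicken DT40 Tdp1-/- cells complemented with human TDP1, screened without camptothecin (DMSO vehicle only), 400 cells/well. Compounds pin-transferred, cells incubated at 37 °C for at least 48 hr. Growth read as ATP-dependent luminescence (CellTiter-Glo, 30 min at RT).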
DT40 TDP1 CPT: growth inhibition of DT40 Tdp1-/-;hTDP1 cells with camptothecin (screen for TDP1 inhibitors) | chicken DT40 Tdp1-/-;hTDP1 cells + 20 nM CPT, ATP luminescence, 48 h | Potency, µM (top dose mostly 46.2 µM), usual class: inhibitors | hit rate 12% among 420,000 | AID 686979; further: nearly all actives have a fitted effect of over 55% in size
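Chicken DT40 Tdp1-/- cells complemented with human TDP1, 400 cells/well, exposed to compounds plus 20 nM camptothecin for at least 48 h at 37 C; viability read as ATP content by CellTiter-Glo luminescence.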
HT1080NT lethal: kills 2HG-producing HT-1080-NT fibrosarcoma cells; hit rate 1.6% among 360,000; HT-1080-NT fibrosarcoma viability, CellTiter-Glo ATP luminescence, 48 h; Potency, µM (highest dose often 46.1 µM), hits mostly cytotoxic;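 further: NT is the 2HG producing partner of a matched IDH1 knockdown line; nearly all actives have a fitted effect of over 55% in size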
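Read-out is CellTiter-Glo luminescence after 10 minutes at room temperature, following 48 hours' compound treatment of HT-1080-NT cells (750 cells/well, RPMI, 5% FBS, 37 degrees C).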
ELG1 DNA repair: ELG1-dependent DNA repair inhibition | HEK293T ELG1-luciferase reporter, luminescence, 16 h; DNA damage induced by 5-fluorouridine | Potency, µM (titrated, usually from 46.1 µM), hits mostly inhibitors | hit rate 2.3% among 330,000 | AID 504467; further: nearly all actives have a fitted effect of over 55% in size
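5-Fluorouridine DNA damage + compound/DMSO, 2,000 cells/well, 16 h, 37 °C/5% CO2. ONE-Glo, 30 min RT, luminescence. Readout = decrease in reporter signal.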
IL1B secr inh: blocks inflammasome-driven IL-1 beta release; THP-1 LPS/ATP IL-1B secretion, AlphaLISA, 16 h; active compounds read low; activity change, % at 57.5 µM; hit rate 4.7% among 360,000; in the data active means activity change below about -50%; inconclusive means mostly about -30% to -49%
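Secreted IL-1B measured by AlphaLISA bead assay after 16 h compound exposure of THP-1 cells; compounds (final up to 57.5 uM) added 1 h before LPS (250 ng/mL) and ATP (1.25 mM) stimulation; lower signal means less secretion.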
Hits are given with their value; n = inactive; u = inconclusive; x = no result given; [ ] = dose if it differs, or a comment. In the library only some 19% were active in any assay of this set; here they are far more common. Unless noted, the call rests on the fitted dose curve; in most records, active means well fitted curve in the direction sought with a large enough effect; inconclusive means small, poorly fitted or top-dose-only effect, or another doubt; inactive means no such curve, though single readings can be large; an effect the other way counts as inactive or inconclusive.

SMILES	HT1080 IDH1KD tx	TDP1 cell noCPT	DT40 TDP1 CPT	HT1080NT lethal	ELG1 DNA repair	IL1B secr inh
N#C/C(=C\c1ccc(O)c(O)c1)C(=O)N1CCCC1	n	13µM	u	u	n	n
CC(C)N(C(=O)/C=C/c1cccc([N+](=O)[O-])c1)C(C)C	n	u	n	n	n	n
CCN(CC)C(=O)CSc1nc2ccccc2c(=O)n1CCC(=O)NCc1ccc(F)cc1	n	n	n	n	11.6µM	n
O=C(c1cc(-c2ccccc2O)on1)N1CCCCC1	x	n	n	x	x	x
CCN(CC(=O)Nc1ccccc1OC)C(=O)c1cc(-c2ccccc2)nn1-c1ccccc1	u	u	20.6µM	u	u	n
COC(=O)CC1(C(=O)OC)Oc2ccc(Br)cc2C(=O)N1c1ccc(Br)cc1Cl (stereo not given)	15µM	4.1µM	5.8µM	15µM	23µM	n
CCCOc1ccc(F)cc1-c1cc(C(=O)NCc2ccc(C(F)(F)F)cc2)[nH]n1	u	16µM	u	u	x	n
N#Cc1cc2c(nc1SCc1ccc(Cl)nc1)CCCCC2	n	u	n	n	n	n
COc1ccc(CN(C)C(=O)c2ccccc2OCc2c(C)noc2C)c(OC)c1	n	n	n	n	n	n
CCc1c(C)sc2c1CCN(C(=O)Nc1ccc(F)c(Cl)c1)C2c1ccc(F)cc1 (stereo not given)	x	16.4µM	u	x	x	x
COC(=O)c1cccc(NC(=O)CCN2C(=O)NC(C)(C)C2=O)c1	n	n	n	n	x	n
O=C(NCc1nc(-c2ccc(C(F)(F)F)cc2)no1)Nc1ccc(OC(F)(F)F)cc1	u	8.2µM	u	26µM	n	-90
N#Cc1ccc(CSc2nnc(-c3c[nH]c4ccccc34)n2-c2ccccc2)cc1	u	23µM	u	n	u	-67
CC[C@@H]1Cc2[nH][nH]c(=O)c2[C@@H](c2ccc(F)cc2)O1	n	u	n	n	x	n
CCCOc1ccc(CCCN=C(N)N)cc1Cl	20.6µM	2.06µM	2.06µM	u	13µM	-90.2
CC1(C(=O)O)CCC(C(=O)NNC(=O)c2ccccc2O)C1(C)C (stereo not given)	n	n	n	n	n	n
N#Cc1sc(NCc2ccccc2)nc1Cl	n	n	n	n	u	n
CCC/C(C#Cc1cc(OC)cc(OC)c1)=C1/c2ccccc2C(=O)N1c1ccccc1	n	u	26µM	n	n	n
O=C(CSc1nnc(-c2ccccc2Br)o1)N1CCc2ccccc2C1	n[9.24 µM]	u	u	n	n	-60
O=[N+]([O-])c1cc(C(F)(F)F)cc([N+](=O)[O-])c1NCCN1CCNCC1	n	20.6µM	20.6µM	n	n	n
CCOC(=O)N1CCN(S(=O)(=O)c2c[nH]c(C(=O)OC)c2)CC1	n	n	n	n	n	n
Cc1nn(-c2ccccc2)c(C)c1/C=N/n1c(-c2ccncc2)n[nH]c1=S	n	n	n	n	n	n
Cc1ccc(CC(=O)Nc2nccs2)cc1	n	n	n	n	n	n
Oc1ccccc1-c1cc(-c2ccc(F)cc2)n[nH]1	18µM	15µM	u	u	u	n
Cc1ccc(C)c(NC(=S)NC(NC(=O)N(C)C)C(Cl)(Cl)Cl)c1 (stereo not given)	n[9.24 µM]	n	n	n	n	n
SMILES	HT1080 IDH1KD tx	TDP1 cell noCPT	DT40 TDP1 CPT	HT1080NT lethal	ELG1 DNA repair	IL1B secr inh
COc1ccc(N(CC(=O)Nc2ccccc2C(F)(F)F)C2=NC3CS(=O)(=O)CC3S2)cc1 (stereo not given)	n	u	n	n	n	-60
Cc1nnc2n1N=CC=C(c1ccccc1)S2	n	5.17µM	8.2µM	n	n	-91.4
CN1C[C@@H]2C[C@@H](C3=Cc4cc(Cl)ccc4OC3)N3CCC[C@@]23C1=O	n	n	n	n	n	u
CCc1nc2ccc(C(=O)NCCN3CCNC3=O)cn2c1N(CC)CCOC	n	n	n	n	x	n
CC(C)=CCC/C(C)=C/CNC(=O)C[C@H]1C[C@H](C(=O)N2CCOCC2)[C@@]2(C)c3[nH]c4ccc(Cl)cc4c3CCN2C1=O	n	u	23µM	n	u	-65
CCOC(=O)C(CC)n1cnc2c(nnn2-c2ccc(F)cc2)c1=O (stereo not given)	n	n	n	n	u	n
O=c1[nH][nH]c2c1[C@H](c1ccc(F)cc1)O[C@H](CCC(F)(F)F)C2	u	n	n	u	x	n
COc1ccc(Cn2c(=O)[nH]c3cc(C(=O)N4CCN(c5ccc(OC)cc5)CC4)ccc3c2=O)cc1	n	u	n	n	n	n
COC(=O)C1=CO[C@@H](O[C@@H]2O[C@H](CO)[C@@H](O)[C@H](O)[C@H]2O)C2C1C=C[C@@]2(O)CO (stereo not given in full)	n	u	u	n	n	n
O=C(CCCSc1nc2ccccc2[nH]1)NC(c1ccccc1)c1ccccc1	n	15µM	12µM	n	u	n
O=C(CCNc1ccccc1)c1cccc([N+](=O)[O-])c1	u	16.4µM	18.4µM	n	u	n
Cc1ccc(NC(=O)CCn2c(=O)c3cccn3c3ccccc32)cc1C	n	18.4µM	u	n	n	n
COc1ccccc1C1C=C(c2ccc(C)cc2)Nc2nnnn21 (stereo not given)	n	21µM	18µM	n	u	u
COc1ccc2c(c1)C(=O)N(Cc1ccccc1)C(=O)C2(C)C	n	n	n	n	n	n
CC(C)C(=O)Nc1ccc2oc(-c3cc(F)c(F)cc3Cl)nc2c1	n	u	u	n	u	n
CCn1cc(CN2CCC(C(=O)Nc3ccc(Oc4ccccc4F)cc3)CC2)cn1	n	20.6µM	u	n	x	n
Cc1ccc(-n2c(C)cc(C3N=C(N)Nc4nc5ccccc5n43)c2C)c(C)c1 (stereo not given)	20µM	23µM	21µM	u	n	u
CCc1nccn1CCC(=O)N1CCCC(Nc2ccc(C(C)C)cc2)C1 (stereo not given)	n	18µM	u	n	n	n
O=C(COC(=O)c1ccccn1)NCc1cccs1	n	n	n	n	n	n
CNC(=O)CCN(Cc1ccco1)S(=O)(=O)c1ccc(OC)c(OC)c1	n	n	n	n	n	n

High-throughput results as filed in PubChem BioAssay.
